These results are taken from PubChem BioAssay (NCATS).

SMILES strings stand for the structures. Several values for one entry are separate records, joined by “and”; a condition that tells them apart may be missing. Identical values can stand only once. Results filed as inconclusive are left out. Activity calls are given as the source filed them. Unless noted, the call rests on the fitted dose curve; in most records, active means well fitted curve in the direction sought with a large enough effect; inconclusive means small, poorly fitted or top-dose-only effect, or another doubt; inactive means no such curve, though single readings can be large; an effect the other way counts as inactive or inconclusive.

The target in test [1] is Calcium and integrin-binding protein 1 (Homo sapiens) (UniProt Q99828). Kind of test: Primary qHTS for Identification of Calcium Integrin Binding Protein 1 (CIB1) Competitor (AID 1508620).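 Further: GST tagged CIB1 binding a fluorescein labelled alphaIIb integrin peptide tracer; top concentration of the series differs between compounds; on the % scale 0 is the no-effect control and ±100 the full control effect.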 An outline of the steps:
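Fluorescence polarization competition: CIB1-GST (1 uM final) preincubated with compound 15 min at room temperature, then FITC-labeled alphaIIb peptide (100 nM final) added for another 15 min. Polarization read at Ex 480/Em 540.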
(Quantitative high-throughput screening tests each substance at several concentrations.)

Test [2] in a line: Primary qHTS for inhibitors of nuclear receptor binding SET domain protein 2 (NSD2) in an isogenic RCH-ACV NSD2 p.E1099K mutant (9B) (AID 1645876). Further: nearly all actives have a fitted effect of over 70% in size. Further: potency means the concentration at half of the fitted maximal effect.
Test [3] can be described thus: Primary qHTS for inhibitors of nuclear receptor binding SET domain protein 2 (NSD2) in an RCH-ACV wild type WT cells (2C) (AID 1645877). Further: nearly all actives have a fitted effect of over 70% in size. Further: potency means the concentration at half of the fitted maximal effect.
Test [4] in a line: NCATS anti-infectives library activity on HEK293 viability as a counter-qHTS vs the C. elegans viability qHTS (AID 1745854). Further: potency means the concentration at half of the fitted maximal effect. On activity change, negative = cytotoxicity: on the % scale 0 is the no-effect control and ±100 the full control effect. Put shortly: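 CellTiter-Glo luminescence, read on a CCD imager, scored viability of HEK293 cells after 24 hr compound exposure at 37C. Library tested in several concentrations, 1:5 steps, up to 41.7 uM; digitonin served as control.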
The nature of test [5]: Primary qHTS for small molecule stabilizers of the endoplasmic reticulum resident proteome: Secreted ER Calcium Modulated Protein (SERCaMP) assay (AID 1508630). Further: on the % scale 0 is the no-effect control and ±100 the full control effect. An outline of the steps:
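The SH-SY5Y reporter protocol was run at 3 concentrations up to 38.3 uM (primary) or 11 concentrations (follow-up): 16 h compound, 100 nM thapsigargin for 4 h, then extracellular luciferase luminescence.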

Test [6] deals with Catechol O-methyltransferase (Homo sapiens) (UniProt P21964). Kind of test: Confirmatory Screen for Target Class Profiling of Small Molecule Inhibitors of Methyltransferases (AID 1745852; calls by dose curve; further: potency means the concentration at half of the fitted maximal effect). Particulars: MTase-Glo luminescence, SAH detection, recombinant enzyme; measured here: COMT max response; stronger effect = lower value.
Chain of Catechol O-methyltransferase (Homo sapiens) (P21964 whole entry, looked up): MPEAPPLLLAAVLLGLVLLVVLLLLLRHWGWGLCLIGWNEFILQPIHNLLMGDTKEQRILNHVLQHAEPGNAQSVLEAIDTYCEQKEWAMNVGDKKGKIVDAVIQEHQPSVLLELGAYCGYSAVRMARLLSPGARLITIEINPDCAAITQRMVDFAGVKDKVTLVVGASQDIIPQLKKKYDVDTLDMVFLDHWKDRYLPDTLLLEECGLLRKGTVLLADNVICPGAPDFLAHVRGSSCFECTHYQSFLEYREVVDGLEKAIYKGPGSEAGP
In test [7] the target is Guanidinoacetate N-methyltransferase (Homo sapiens) (UniProt Q14353). The test is described as above. Particulars: activity change, negative = inhibition: at 57.3 µM (top of the series).
For test [8], the target named is Nicotinamide N-methyltransferase (Homo sapiens) (UniProt P40261). The description is as above. The following applies: MTase-Glo luminescence, SAH detection, recombinant enzyme; measured here: NNMT max response; stronger effect = lower value.
Chain of Nicotinamide N-methyltransferase (Homo sapiens) (P40261 whole entry, looked up): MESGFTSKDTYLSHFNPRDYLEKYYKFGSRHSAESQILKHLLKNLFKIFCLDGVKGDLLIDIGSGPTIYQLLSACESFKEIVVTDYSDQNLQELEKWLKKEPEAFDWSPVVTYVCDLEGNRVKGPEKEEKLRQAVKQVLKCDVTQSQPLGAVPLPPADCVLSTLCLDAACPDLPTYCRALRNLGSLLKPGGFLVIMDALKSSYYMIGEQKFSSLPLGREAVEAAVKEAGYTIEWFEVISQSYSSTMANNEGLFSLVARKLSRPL
The target in test [9] is Phenylethanolamine N-methyltransferase (Homo sapiens) (UniProt P11086). The test is described as above. The following applies: MTase-Glo luminescence, SAH detection, recombinant enzyme; measured here: PNMT max response; stronger effect = lower value.
Chain of Phenylethanolamine N-methyltransferase (Homo sapiens) (P11086 whole entry, looked up): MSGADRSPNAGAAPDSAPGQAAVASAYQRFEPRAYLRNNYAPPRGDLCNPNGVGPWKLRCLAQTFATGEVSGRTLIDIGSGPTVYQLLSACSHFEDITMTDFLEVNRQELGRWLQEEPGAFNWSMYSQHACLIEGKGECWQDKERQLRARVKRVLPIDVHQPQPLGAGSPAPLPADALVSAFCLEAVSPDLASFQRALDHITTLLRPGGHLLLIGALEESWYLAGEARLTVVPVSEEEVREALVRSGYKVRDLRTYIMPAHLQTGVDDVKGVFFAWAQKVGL
Test [10] addresses Cytochrome P450 2D6 (Homo sapiens) (UniProt P10635). Kind of test: Cytochrome P450 family 2 subfamily D member 6 (CYP2D6) small molecule antagonists: luciferase biochemical (cell-free) qHTS assay (AID 1645840; active means well fitted curve in the direction sought with a large enough effect in the repeat runs; an effect the other way counts as inactive or inconclusive; further: on the % scale 0 is the no-effect control and ±100 the full control effect; nearly all actives have a fitted effect of over 55% in size). Put shortly:
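P450-Glo CYP2D6 system: proluciferin substrate converted by enzyme to luciferin, read by luminescence proportional to activity. Enzyme-substrate mix with compound 10 min at room temperature, then NADPH regeneration 1 h before detection reagent.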

Test [11] has as its target Cytochrome P450 2C9 (Homo sapiens) (UniProt P11712). The test is described as follows: Cytochrome P450 family 2 subfamily C member 9 (CYP2C9) small molecule antagonists: luciferase biochemical (cell-free) qHTS assay (AID 1645842; active means well fitted curve in the direction sought with a large enough effect in the repeat runs; an effect the other way counts as inactive or inconclusive; further: nearly all actives have a fitted effect of over 55% in size; further: potency means the concentration at half of the fitted maximal effect; on activity change, negative = inhibition: on the % scale 0 is the no-effect control and ±100 the full control effect). Put shortly: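 P450-Glo CYP2C9 system: proluciferin substrate with enzyme in mix containing 0.4% BSA, 10 min at room temperature, then NADPH regeneration solution added and incubated 1 h at 37C. Detection reagent stopped reaction; luminescence read after 20 min as RLU.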

Chain of Cytochrome P450 2D6 (Homo sapiens) (P10635 whole entry, looked up): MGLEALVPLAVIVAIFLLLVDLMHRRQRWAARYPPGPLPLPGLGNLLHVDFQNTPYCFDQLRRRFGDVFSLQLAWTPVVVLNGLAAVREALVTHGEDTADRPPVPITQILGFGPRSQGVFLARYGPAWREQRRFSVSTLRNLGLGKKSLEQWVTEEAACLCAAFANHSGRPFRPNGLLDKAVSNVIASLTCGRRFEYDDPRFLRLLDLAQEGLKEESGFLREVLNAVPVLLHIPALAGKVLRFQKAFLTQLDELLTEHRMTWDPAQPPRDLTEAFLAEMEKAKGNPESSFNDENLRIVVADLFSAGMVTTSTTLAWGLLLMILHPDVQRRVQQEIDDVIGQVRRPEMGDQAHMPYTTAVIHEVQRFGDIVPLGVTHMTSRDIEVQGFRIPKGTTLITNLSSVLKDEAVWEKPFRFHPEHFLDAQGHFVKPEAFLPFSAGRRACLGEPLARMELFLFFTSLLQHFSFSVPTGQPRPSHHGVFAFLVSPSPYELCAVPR
Chain of Cytochrome P450 2C9 (Homo sapiens) (P11712 whole entry, looked up): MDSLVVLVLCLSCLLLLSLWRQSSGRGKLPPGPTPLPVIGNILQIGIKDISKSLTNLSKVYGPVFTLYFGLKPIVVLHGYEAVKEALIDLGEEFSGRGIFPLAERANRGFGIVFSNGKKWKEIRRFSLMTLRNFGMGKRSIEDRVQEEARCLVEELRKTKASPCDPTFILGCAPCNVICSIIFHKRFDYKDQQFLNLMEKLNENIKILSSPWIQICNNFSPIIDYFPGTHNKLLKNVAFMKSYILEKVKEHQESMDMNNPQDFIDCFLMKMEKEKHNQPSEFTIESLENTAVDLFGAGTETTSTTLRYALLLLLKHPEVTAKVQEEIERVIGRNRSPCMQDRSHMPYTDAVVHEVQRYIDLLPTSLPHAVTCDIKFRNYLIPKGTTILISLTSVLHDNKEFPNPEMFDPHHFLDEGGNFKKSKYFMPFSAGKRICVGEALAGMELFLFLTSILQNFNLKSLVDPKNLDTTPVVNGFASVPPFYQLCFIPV
Chain of Calcium and integrin-binding protein 1 (Homo sapiens) (Q99828 whole entry, looked up): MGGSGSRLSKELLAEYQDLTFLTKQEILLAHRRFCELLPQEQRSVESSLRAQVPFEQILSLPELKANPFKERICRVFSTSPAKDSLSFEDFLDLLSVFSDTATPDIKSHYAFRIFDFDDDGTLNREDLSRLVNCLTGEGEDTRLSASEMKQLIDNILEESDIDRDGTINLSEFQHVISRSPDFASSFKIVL

With `CCS(=O)(=O)Nc1ccc2[nH]c(O)c(C(=Nc3ccc(CN4CCCCC4)cc3)c3ccccc3)c2c1`, the Potency result in test [1] is “inactive”. Moreover, the Potency in test [2] was 148 nM (active); in test [3], 29.5 nM (active); in [4], 2000 nM (active).
As to `C[C@H]1[C@@H](OC(=O)CCC(=O)O)O[C@@H]2O[C@@]3(C)CC[C@@H]4[C@H](C)CC[C@@H]1[C@@]24OO3`, in test [1], the Potency result is “inactive”. The Potency in [2] is 1860 nM (active); in [3], 1480 nM (active).
For the compound `O=[N+]([O-])c1cn2c(n1)OC[C@@H](OCc1ccc(OC(F)(F)F)cc1)C2`, the Potency entry in test [1], in test [2] and in [3] was “inactive” each time.
`COc1cc2c(Nc3ccc(Cl)c(Cl)c3F)ncnc2cc1OCC1C[C@@H]2CN(C)C[C@H]2C1`: the Potency result in test [1] was “inactive”. In addition, in test [5], the outcome was “inactive”. For the same compound, the values for the activity in test [6], in test [8] and in test [9] were -71.6%, -56.2% and -68.7%, respectively. Moreover, in test [7], the Potency is 21500 nM (active).
For `C#CCC(Cc1cnc2nc(N)nc(N)c2n1)c1ccc(C(=O)N[C@@H](CCC(=O)O)C(=O)O)cc1` (stereo not given in full), the Potency result in test [1], in test [10] and in test [11] was “inactive” throughout. For the same compound, the figures for the Potency in test [2] and in test [3] were 4.7 nM (active) and 5.3 nM (active), respectively.
In the case of `NC1=N[C@H]2[C@H](CS[C@H]2CCCCC(=O)O)N1`, the Potency entry in test [10], in test [11] and in test [2] was “inactive” in each case.
Regarding `c1cc(CN2CCCNCCNCCCNCC2)ccc1CN1CCCNCCNCCCNCC1`, the outcome in test [5] was “inactive”. Further, the Potency result in test [3] and in test [4] was “inactive” in each case.
Turning to `O=c1ccn([C@@H]2O[C@H](CO)[C@H](O)[C@@H]2F)c(=O)[nH]1`, in test [5], the outcome is “inactive”.
With `C=Cc1c(C)c2cc3nc(cc4[nH]c(cc5nc(cc1[nH]2)C(C)=C5CCC(=O)O)c(CCC(=O)OC)c4C)[C@@]1(C)C3=CC=C(C(=O)OC)[C@H]1C(=O)OC`, the outcome in test [5] is “inactive”. In test [11], the Potency is 26800 nM (active). The Potency result in test [2] and in [4] was “inactive” each time.
Regarding `CCc1cc(C(C)=NOCc2ccc(C3CCCCC3)c(C(F)(F)F)c2)ccc1CN1CC(C(=O)O)C1`, in test [5], the outcome is “inactive”.
Consider `C[C@@]12C(=O)OC(=O)[C@@]1(C)C1CCC2O1`, for which the outcome in [5] was “inactive”.
Turning to `N#Cc1c(NC(=O)c2cccc3ccccc23)sc2c1CCCC2`, the outcome in [5] is “inactive”. The Potency in test [2] and in test [3] was 263 nM (active) each time.
As to `CCCCCCCCCCCCCCCC(=O)OC[C@@H](NC(=O)C(Cl)Cl)[C@H](O)c1ccc([N+](=O)[O-])cc1`, the outcome in test [5] is “inactive”. For the same compound, the Potency result in [10] is “inactive”. Besides, the Potency in [11] was 3010 nM (active).
For the compound `CN(C)c1ccc(C(=O)NCCCCCCC(=O)NO)cc1`, in test [5], the outcome is “inactive”. Further, the Potency in [2] is 525 nM (active); in test [3] it was 934 nM (active). Moreover, the Potency result in [4] is “inactive”.
Take `COc1cc(N2CCC(C(N)=O)CC2)ccc1Nc1nc(N)c(Cl)c(Nc2ccccc2S(=O)(=O)C(C)C)n1`: the outcome in [5] was “inactive”.
For the compound `COc1cc(CCc2cc(NC(=O)c3ccc(N4C[C@@H](C)N[C@@H](C)C4)cc3)n[nH]2)cc(OC)c1`, the outcome in [5] is “inactive”. Further, the Potency in test [2] was 9340 nM (active); in test [3], 5900 nM (active).
Turning to `OC[C@H]1OC(O)C[C@@H](O)[C@H]1O` (stereo not given in full), the outcome in [5] is “inactive”. In addition, the Potency entry in [2] and in test [3] was “inactive” throughout.
As for `COc1cccc2c1C(=O)c1c(O)c3c(c(O)c1C2=O)C[C@@](O)(C(=O)CO)C[C@@H]3O[C@H]1C[C@H](N)[C@@H](O)[C@H](C)O1`, the outcome in test [5] was “inactive”. Also, the Potency in test [2] is 66.1 nM (active); in [3] it was 46.8 nM (active).
Turning to `C[C@H]1COc2c(N3CCN(C)CC3)c(F)cc3c(=O)c(C(=O)O)cn1c23`, in test [5], the outcome is “inactive”. The Potency result in [3] was “inactive”.
As to `CCC(C(=O)O)C1CCC(C)C(C(C)C(O)C(C)C(=O)C(CC)C2OC3(C=CC(O)[C@@]4(CC[C@](C)(C5CC[C@@](O)(CC)C(C)O5)O4)O3)C(C)CC2C)O1` (stereo not given in full), the outcome in test [5] was “inactive”. Moreover, the results for the Potency in [2] and in test [3] were 468 nM (active) and 417 nM (active), respectively. Also, the activity change, negative = cytotoxicity in [4] is -17.2% [at 0.334 µM] (inactive).
Take `CC(C=CC=C(C)C=CC1=C(C)CCCC1(C)C)=CC=CC=C(C)C=CC=C(C)C=CC1=C(C)CCCC1(C)C`: in [5], the outcome was “inactive”.
As for `CNC(=O)Nc1ccc(-c2nc(N3CC4CCC(C3)O4)c3cnn(C4CCC5(CC4)OCCO5)c3n2)cc1`, the Potency is 74.2 nM (active) in [2] and 118 nM (active) in test [3].
For the compound `COc1cc(C[C@@H](CO)[C@H](CO)Cc2ccc(O)c(OC)c2)ccc1O`, the Potency result in test [2] and in test [3] was “inactive” each time.
Consider `CC(=O)O[C@H]1C[C@@H]2CC[C@H]3[C@H]4C[C@H]([N+]5(C)CCCCC5)[C@@H](OC(C)=O)[C@@]4(C)CC[C@@H]3[C@@]2(C)C[C@H]1N1CCCCC1`, for which the outcome in test [5] was “inactive”.
As for `N#CC(=C(O)c1ccc(Cl)cc1Cl)c1nc2cc(Cl)ccc2c(=O)[nH]1`, in test [5], the outcome is “inactive”.
As to `C=C[C@@H]1CN2CCC1C[C@H]2[C@H](O)c1ccnc2ccc(OC)cc12` (stereo not given in full), the outcome in [5] was “inactive”.
With `CC(C)n1cnc2c(NCCc3ccc(O)cc3)nc(-c3csc4ccccc34)nc21`, in test [5], the outcome is “inactive”. Further, the Potency is 2680 nM (active) in test [11], 20500 nM (active) in [2] and 26300 nM (active) in test [3].
On to `C=CCNC1=C2C[C@@H](C)C[C@H](OC)[C@@H](O)[C@@H](C)C=C(C)[C@H](OC(N)=O)[C@@H](OC)C=CC=C(C)C(=O)NC(=CC1=O)C2=O`, for which the outcome in test [5] is “inactive”.
In the case of `CC(=O)N1CCN(c2ccc(OCc3nn(C)c(C)c3-c3cccc4c(CCCOc5cccc6ccccc56)c(C(=O)O)n(Cc5cccnc5)c34)cc2)CC1`, in [5], the outcome is “inactive”.
Turning to `COc1ccc(Nc2cc(-c3cnc(N)nc3)nc(N3CCOCC3)n2)cn1`, in [5], the outcome is “inactive”. Further, the Potency result in test [10] was “inactive”. Moreover, the Potency in test [11] is 8490 nM (active); in test [2], 525 nM (active); in [3], 590 nM (active).
`CC(=O)O[C@]1(C(C)=O)CC[C@H]2[C@@H]3C=C(C)C4=CC(=O)CC[C@]4(C)[C@@H]3CC[C@@]21C`: in [5], the outcome is “inactive”.
For the compound `COc1cccc2c1C(=O)c1c(O)c3c(c(O)c1C2=O)C[C@@](O)(C(=O)CO)C[C@@H]3O[C@H]1C[C@H](N)[C@H](OC2CCCCO2)[C@H](C)O1` (stereo not given in full), in test [5], the outcome was “inactive”. Moreover, the Potency is 93.4 nM (active) and 2.63 µM (active) in [2]; 52.5 nM (active) and 2.95 µM (active) in [3].
In the case of `Cc1cnc(NC(=O)Nc2cc(Br)c(C)cc2OC[C@@H]2CNCCO2)cn1`, the outcome in test [5] is “inactive”. In addition, the Potency is 1050 nM (active) in test [2] and 934 nM (active) in test [3].
For the compound `FC(F)(F)c1ccc(Nc2nc3ccc(Oc4ccnc(-c5ncc(C(F)(F)F)[nH]5)c4)cc3[nH]2)cc1`, the outcome in [5] was “inactive”. The Potency is 23900 nM (active) in test [11], 14800 nM (active) in test [2] and 23500 nM (active) in test [3].
